Here are results for 28 molecules from PubChem BioAssay (NCATS).

Inconclusive results are not listed. Unmarked numbers belong to inactive results. The source made the active and inactive calls. Unless noted, calls come from the whole dose curve; as a rule, active = well fitted curve in the direction sought with a large enough effect; inconclusive = small, poorly fitted or top-dose-only effect, or another doubt; inactive = no such curve, though single readings can be large; an effect the other way counts as inactive or inconclusive.

Test [1] in a line: qHTS for Inhibitors of Plasmodium falciparum (DD2) proliferation (AID 504314).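 Note: parasite DNA measured by SYBR Green fluorescence after red cell lysis; plate controls were DMSO vehicle for no effect and artemisinin wells for full effect.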 In a few lines: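 Erythrocytes infected with P. falciparum Dd2 (0.3% parasitemia, 2.5% hematocrit) exposed to compound 72 h at 37C, 5% CO2. Parasite DNA quantified by SYBR Green fluorescence after saponin/Triton lysis overnight; normalized to 0.29 uM artemisinin and DMSO.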
On the technique in general: Quantitative high-throughput screening tests each substance at several concentrations.

Test [2] is described as follows: qHTS for Inhibitors of Plasmodium falciparum (GB4) proliferation (AID 504315).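 Note: 0% = DMSO vehicle and -100% = 0.29 µM artemisinin control; nearly all actives have a fitted effect of over 50% in size.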 In a few lines:
(§1)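 Erythrocytes infected with P. falciparum line (0.3% parasitemia, 2.5% hematocrit final) incubated with compounds 72 h at 37 °C, 5% CO2; SYBR Green lysis buffer added, fluorescence read next day. Normalized to 0.29 uM artemisinin and DMSO.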

Test [3] is described as follows: qHTS for Inhibitors of Plasmodium falciparum (7G8) proliferation (AID 504316). Note: nearly all actives have a fitted effect of over 65% in size. Note: potency is the fitted concentration of half-maximal effect. In a few lines: as §1
The nature of test [4]: qHTS for Inhibitors of Plasmodium falciparum (CP250) proliferation (AID 504320).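 Note: plate controls were DMSO vehicle for no effect and 0.29 µM artemisinin control for full effect.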 In a few lines:
as §1

Test [5] deals with Atrial natriuretic peptide receptor 1 (Homo sapiens) (UniProt P16066). Nature of the test: Natriuretic polypeptide receptor (hNpr1) antagonism - Pilot CMLD screen (AID 1347052; calls by dose curve;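 note: HEK293 cells with hNpr1 stimulated by hNppA peptide at 0.1 nM; cGMP level read as GloSensor luciferase luminescence after agonist stimulation; series mostly up to about 9.2 µM; % is set by controls: 0 for no effect and ±100 for the full control effect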).
Chain of Atrial natriuretic peptide receptor 1 (Homo sapiens) (P16066 whole entry, looked up): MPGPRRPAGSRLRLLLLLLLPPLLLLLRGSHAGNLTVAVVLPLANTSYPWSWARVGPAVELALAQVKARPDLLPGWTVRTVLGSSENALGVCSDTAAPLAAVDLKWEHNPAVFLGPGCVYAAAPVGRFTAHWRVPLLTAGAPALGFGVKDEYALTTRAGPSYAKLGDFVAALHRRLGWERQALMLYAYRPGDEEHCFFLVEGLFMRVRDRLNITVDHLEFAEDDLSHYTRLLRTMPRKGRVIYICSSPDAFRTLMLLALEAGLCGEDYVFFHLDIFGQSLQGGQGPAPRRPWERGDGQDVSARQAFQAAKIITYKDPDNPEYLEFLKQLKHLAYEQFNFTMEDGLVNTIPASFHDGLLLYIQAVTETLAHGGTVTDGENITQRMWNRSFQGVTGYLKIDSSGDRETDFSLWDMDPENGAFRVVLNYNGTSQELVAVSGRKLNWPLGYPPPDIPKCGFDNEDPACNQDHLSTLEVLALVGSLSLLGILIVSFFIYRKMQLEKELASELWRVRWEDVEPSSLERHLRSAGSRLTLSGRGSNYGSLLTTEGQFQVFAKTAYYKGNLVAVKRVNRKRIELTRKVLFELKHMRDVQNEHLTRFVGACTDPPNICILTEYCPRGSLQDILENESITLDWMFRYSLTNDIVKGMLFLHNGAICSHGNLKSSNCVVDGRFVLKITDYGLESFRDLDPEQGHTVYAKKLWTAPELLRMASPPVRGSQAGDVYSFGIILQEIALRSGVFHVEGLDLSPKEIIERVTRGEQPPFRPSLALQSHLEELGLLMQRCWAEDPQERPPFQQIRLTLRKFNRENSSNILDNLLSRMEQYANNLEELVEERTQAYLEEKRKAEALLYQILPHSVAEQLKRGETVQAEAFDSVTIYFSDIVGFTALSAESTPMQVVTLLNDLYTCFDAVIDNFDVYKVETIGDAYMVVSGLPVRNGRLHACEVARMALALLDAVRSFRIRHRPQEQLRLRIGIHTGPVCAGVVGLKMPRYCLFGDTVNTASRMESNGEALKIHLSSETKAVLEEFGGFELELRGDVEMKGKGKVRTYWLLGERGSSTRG

For the molecule `C=C(C#Cc1ccc(OC)cc1)CCN1C=C(C(=O)OCC)C(c2ccccc2)NC1=O` (stereo not given), the Potency result in test [1], in test [2], in test [3], in test [4] and in test [5] was “inactive” each time.
For `CCN1C(=O)NC(c2cccs2)C(C(=O)OC)=C1C` (stereo not given), the Potency entry in test [1], in test [2], in test [3], in test [4] and in test [5] was “inactive” in each case.
As to `COc1cc(C(NC(=O)C(F)(F)F)c2cc3ccccc3o2)cc(OC)c1OC` (stereo not given), the Potency entry in test [1], in test [2], in test [3], in test [4] and in test [5] was “inactive” in each case.
Regarding `CC(C)(C)OC(=O)NCCCC1=CC2=CC(=O)C(C)(O)C(=O)C2=CO1` (stereo not given), the Potency entry in test [1], in test [2], in test [3], in test [4] and in test [5] was “inactive” throughout.
`C#CCCOC(=O)N1C2=NC(C(=O)OC)=C(C(=O)OC)[C@@H]3Nc4ccccc4[C@]23C[C@H]1C(=O)OC`: the Potency entry in test [1], in test [2], in test [3], in test [4] and in test [5] was “inactive” throughout.
On to `COC(=O)CCCC1=CC2=C(c3ccccc3)C(=O)C(C)(OC(=O)C3CCCC3)C(=O)C2=CN1Cc1ccc(OC)cc1` (stereo not given), for which the activity, negative = inhibition in test [1] was 1.81% [at 1.12 µM]. Further, the Potency result in test [2], in test [3], in test [4] and in test [5] was “inactive” each time.
For `CC1(OC(=O)C2CCCC2)C(=O)C=C2C=C(c3ccsc3)OC=C2C1=O` (stereo not given), the Potency entry in test [1], in test [2], in test [3], in test [4] and in test [5] was “inactive” each time.
`CCCNC(=O)OC[C@H]1O[C@H](CCON=C2c3cc(OC)ccc3O[C@H](c3cccc(OC)c3)[C@H]2O)C=C[C@H]1Oc1ccc(OC)cc1`: the Potency entry in test [1], in test [2], in test [4] and in test [5] was “inactive” in each case. In addition, the Potency in test [3] is 1.69 µM (active).
Turning to `Cc1cc(C)c(S(=O)(=O)OC[C@H]2C=CC[C@@H](CCC[C@H]3O[C@H](C(=O)OC(C)C)CC[C@@H]3C)O2)c(C)c1`, the Potency result in test [1], in test [2], in test [3], in test [4] and in test [5] was “inactive” throughout.
As for `COc1ccc(COC(=O)NN=C2C[C@@H](O)[C@@H](O)[C@@H]3[C@H]4C(=O)N(C[C@@H]5CCCO5)C(=O)[C@@H]4CC[C@H]23)cc1`, the Potency entry in test [1], in test [2], in test [3], in test [4] and in test [5] was “inactive” throughout.
Turning to `COC(=O)[C@H]1C[C@@]2(CC=C(C)C)C(=O)[C@@](CC=C(C)C)(C(=O)C(C(=O)c3ccccc3)=C2OC)C1(C)C`, the Potency result in test [1], in test [2], in test [3], in test [4] and in test [5] was “inactive” in each case.
For the molecule `CC(=O)OC[C@H]1O[C@H](c2ccc(C(C)=O)cc2)C=C[C@H]1OC(C)=O`, the Potency result in test [1], in test [2], in test [3], in test [4] and in test [5] was “inactive” throughout.
As for `CC(=O)OC[C@H]1O[C@H](CC=NOC[C@@H](O)COCc2ccco2)C=C[C@H]1OC(C)=O`, the Potency result in test [1], in test [2], in test [3], in test [4] and in test [5] was “inactive” in each case.
Regarding `OC[C@@H](O)[C@@H](O)CCc1ccccc1`, the Potency result in test [1], in test [2], in test [3], in test [4] and in test [5] was “inactive” in each case.
On to `C=CC1=C2C=C(C3CC3)N(CCCOC(C)C)C=C2C(=O)C(C)(OC(=O)c2ccco2)C1=O` (stereo not given), for which, in test [1], the activity, negative = inhibition is 4.15% [at 1.12 µM]. Further, the Potency entry in test [2], in test [3], in test [4] and in test [5] was “inactive” in each case.
For the molecule `CCC(=O)OC1(C)C(=O)C=C2C=C(c3ccc(C#N)cc3)OC=C2C1=O` (stereo not given), the Potency entry in test [1], in test [2], in test [3], in test [4] and in test [5] was “inactive” throughout.
Take `CCOC(=O)CCN1C(=O)[C@@H]2[C@H]3[C@H](O)[C@H](O)CC(=NNC(=O)OCc4ccc(OC)cc4)[C@@H]3CC[C@H]2C1=O`: the Potency result in test [1], in test [2], in test [3], in test [4] and in test [5] was “inactive” in each case.
Consider `COC(=O)c1cc(C(=O)OC)n2c(C)cc3ccccc3c12`, for which the Potency entry in test [1], in test [2], in test [3], in test [4] and in test [5] was “inactive” each time.
As to `COCCN1C(=O)N[C@@H](c2cccc(C(F)(F)F)c2)[C@H](C(C)=O)[C@H]1C`, the Potency entry in test [1], in test [2], in test [3], in test [4] and in test [5] was “inactive” in each case.
For the molecule `CC[C@H]1OC(c2ccccc2)[C@H](C)[C@H]2O[C@@H]2[C@@H]1C(=O)OC` (stereo not given in full), the Potency result in test [1], in test [2], in test [3], in test [4] and in test [5] was “inactive” throughout.
Take `CC(C)OCCCN1C=C2C(=O)C(C)(OC(=O)C3CCCC3)C(=O)C=C2C=C1c1ccsc1` (stereo not given): in test [1], the activity, negative = inhibition is -2.66% [at 1.12 µM]. The Potency result in test [2], in test [3], in test [4] and in test [5] was “inactive” throughout.
Turning to `O=C1[C@H]2[C@@H]3[C@@H](O)[C@H](O)CC(=NOCc4ccccc4)[C@H]3CC[C@H]2C(=O)N1Cc1ccc2c(c1)OCO2`, the Potency result in test [1], in test [2], in test [3], in test [4] and in test [5] was “inactive” throughout.
`C=CCN=C1N[C@@H](c2ccccc2)[C@H](C(=O)OC)[C@@H](C)N1CC`: the Potency result in test [1], in test [2], in test [3], in test [4] and in test [5] was “inactive” each time.
For the molecule `COC(=O)N1[C@H]2CC[C@@]3(C)CC(=O)C[C@]1(C)C3c1ccccc12`, the Potency result in test [1], in test [2], in test [3], in test [4] and in test [5] was “inactive” in each case.
As for `COC1=C[C@H](C(=O)NCc2ccccn2)[C@H](C)[C@@H](c2ccccc2)CC1=O`, the Potency entry in test [1], in test [2], in test [3], in test [4] and in test [5] was “inactive” throughout.
As to `COC(=O)CC=C[C@@H](C)[C@@H](Cc1ccccc1Br)OC`, the Potency result in test [1], in test [2], in test [3], in test [4] and in test [5] was “inactive” in each case.
As for `COc1ccc2c(c1)c(CC(=O)NCc1ccc3c(c1)OCO3)c(C)n2C(=O)c1ccc(Cl)cc1`, the Potency result in test [1], in test [2], in test [3], in test [4] and in test [5] was “inactive” in each case.
Turning to `C=CCN1C(=O)[C@]2(OCCC=C[C@@H]2C)c2cc(OC)ccc21`, the Potency result in test [1], in test [2], in test [3], in test [4] and in test [5] was “inactive” throughout.
